Data reported in PubChem BioAssay.
Values without a mark were called inactive. The rule behind the calls is not given here.

target: Pantothenate synthetase (Mycobacterium tuberculosis (strain ATCC 25618 / H37Rv)) (UniProt P9WIL5); assay: Recombinant Mtb pantothenate synthetase (PanC) inhibitors, coupled enzyme, confirmatory (AID 375); conditions: coupled enzyme assay; at 10 µM, active compounds read high;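 note: 0% = full reaction with vehicle and 100% = no enzyme background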
Sequence (P9WIL5 whole entry, looked up): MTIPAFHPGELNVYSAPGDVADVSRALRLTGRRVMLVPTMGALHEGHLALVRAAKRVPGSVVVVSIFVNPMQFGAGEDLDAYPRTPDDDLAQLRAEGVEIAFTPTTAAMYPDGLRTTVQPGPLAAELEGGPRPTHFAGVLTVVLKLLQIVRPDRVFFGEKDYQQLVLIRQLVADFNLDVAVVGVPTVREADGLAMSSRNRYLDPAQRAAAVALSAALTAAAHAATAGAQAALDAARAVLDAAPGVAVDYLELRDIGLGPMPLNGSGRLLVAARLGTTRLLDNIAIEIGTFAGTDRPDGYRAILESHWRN

Row | SMILES | inhibition
1 | CCCCCn1c(N2CCN(Cc3ccccc3)CC2)nc2c1c(=O)[nH]c(=O)n2C | 6%
2 | FC(F)(F)c1cc(-c2ccccc2)nc(N2CCCCC2)n1 | 2%
3 | CCCc1cc(=O)[nH]c(=S)[nH]1 | 3%
4 | C1=CC2CC1CC2CN1CCN(c2ccccc2)CC1 (stereo not given) | 5%
5 | Cc1cccc(CCNC(=O)C2CCCN(S(=O)(=O)c3cnc[nH]3)C2)c1 (stereo not given) | 5%
6 | O=S(=O)(Nc1nc2ccccc2nc1NCc1ccco1)c1cccs1 | 2%
7 | CSc1ccccc1NC(=O)c1c(Br)cnn1C | 0%
8 | COCC(=O)N(C)c1nnc(-c2ccccn2)s1 | 2%
9 | COc1ccc(N(CC(=O)Nc2ccccc2SC)S(C)(=O)=O)cc1OC | 2%
10 | COc1cccc(NC(=O)CC2SC(=Nc3ccccc3)NC2=O)c1 (stereo not given) | 0%
11 | Cc1cc(N=Cc2cc(Br)ccc2O)no1 | 6%
12 | CCc1ccc(CN(C)CCc2ccccn2)cc1 | 1%
13 | O=S1(=O)C=C(Oc2ccc(F)cc2)c2ccccc21 | 4%
14 | COc1ccc(-n2c(Cc3cccn3C)nnc2SCC(=O)Nc2cccc(C)c2C)cc1 | 0%
15 | O=C(NCC1CCCO1)c1cccc(N2C(=O)C3C4C=CC(C4)C3C2=O)c1 (stereo not given) | 11%
16 | CCn1c(SCC(=O)NCCc2ccc(Cl)cc2)nnc1-c1cccs1 | 1%
17 | Cc1cc(C(=O)NCc2cccnc2)no1 | 0%
18 | Cc1cccc2sc(NC(=O)CN(C)S(=O)(=O)c3cccs3)nc12 | 2%
19 | OC1C[N+]2(CCCCC2)C1 | 0%
20 | CCOC(=O)c1c(C)c(C(=O)NCCN2CCOCC2)c(C)n1C | 4%

Row | SMILES | inhibition
21 | COc1ccc(C2=NO[C@@H]3C(=O)N(c4ccc5c(c4)OCCO5)C(=O)[C@H]23)cc1OC | 3%
22 | Cc1ccc(C(=O)CSc2nnc(CNc3ccc(C)cc3C)o2)cc1 | 7%
23 | Cc1cc(-n2c(C)cc(C(=O)CSc3nnnn3-c3ccc(Cl)cc3)c2C)no1 | 7%
24 | CC(=O)C1=C(O)C(=O)N(c2ccc(C(=O)O)cc2)C1c1ccccc1 (stereo not given) | 0%
25 | CSCC[C@@H](Nc1nc(-c2ccccc2)nc2c1oc1ccccc12)C(=O)O | 4%
26 | COCCn1nnnc1CN(CCCN1CCOCC1)Cc1cc2c(C)ccc(C)c2[nH]c1=O | 0%
27 | O=C1CCCC2=C1C(c1cccc(Br)c1)n1nc(-c3ccco3)nc1N2 (stereo not given) | 0%
28 | COc1cc(S(=O)(=O)NC2CCCCC2C)ccc1Cl (stereo not given) | 0%
29 | C(=N\c1c(-c2ccccc2)nc2n1CCS2)/c1ccccc1 | 4%
30 | O=C(Nc1ccc(N2CCCC2)cc1)c1ccc(Br)o1 | 0%
31 | CCOC(=O)Nc1nnc(-c2ccccc2OC)s1 | 0%
32 | Cc1cc(NC(=O)CCC(=O)N(CC2CCCO2)C(C(=O)NC2CCCC2)c2ccccc2C)no1 (stereo not given) | 0%
33 | CCc1nc(C)ccc1OCC(=O)O | 3%
34 | COc1ccc(OC)c(NC(=O)CSc2nnc(-c3ccco3)n2-c2ccccc2)c1 | 0%
35 | CCOC(=O)N1CCC(c2cc(=O)n3[nH]cc(C(=O)OC)c3n2)CC1 | 0%
36 | COc1cc(-c2noc(-c3cccc(Cl)c3)n2)cc(OC)c1OC | 0%
37 | COc1ccc(OCCCC(=O)Nc2nncs2)cc1 | 0%
38 | N#Cc1cc2sc3nnc(-c4ccncc4)n3c2cc1C#N | 0%
39 | Cc1ccc(C)c(-c2nc3ccc(N)cc3[nH]2)c1 | 0%
40 | CN(C)c1oc(-c2ccccc2Cl)nc1C#N | 4%
